Results from PubChem BioAssay AID1159580 (chemical genetic matrix, 2015).
Out of some 5,500 compounds screened, about 2,000 (36%) were called active. Inconclusive results (about 18%) are left out. The list shows a part of the results. Unmarked numbers belong to inactive results. No stated cut-off is given here; in the data, active means normalized growth mostly below about 0.91 (no sharp cut-off); inconclusive means no clear call, values can overlap the other calls; inactive means mostly above about 0.92.

Test: chemical genetic growth profiling, strain panel (AID 1159580);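 further: tested at 20 µM; growth read once vehicle control cultures reached saturation at 30 °C; 1 = growth at the plate median or of vehicle wells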
Details: growth OD

For O=c1c(O)c(-c2ccccc2)oc2ccc3occc3c12, the normalized growth (S. cerevisiae deletion strains, locus YJR075W, strain HOC1, stronger effect = lower value) was 0.861 (active), the normalized growth (S. cerevisiae deletion strains, locus YKL009W, strain mrt4, stronger effect = lower value) was 0.793 (active) and the normalized growth (S. cerevisiae deletion strains, locus YKL068W, stronger effect = lower value) was 0.962. The normalized growth (S. cerevisiae deletion strains, locus YKL085W, strain MDH1 (second series), stronger effect = lower value) was 0.937, the normalized growth (S. cerevisiae deletion strains, locus YKL085W, strain MDH1, stronger effect = lower value) was 0.937 and the normalized growth (S. cerevisiae deletion strains, locus YKL160W, strain elf1, stronger effect = lower value) was 0.687 (active). The normalized growth (S. cerevisiae deletion strains, locus YKL190W, strain CNB1, stronger effect = lower value) was 0.941, the normalized growth (S. cerevisiae deletion strains, locus YKR001C, strain vps1, stronger effect = lower value) was 0.772 (active) and the normalized growth (S. cerevisiae deletion strains, locus YKR026C, strain gcn3, stronger effect = lower value) was 0.954. The normalized growth (S. cerevisiae deletion strains, locus YKR091W, strain srl3, stronger effect = lower value) was 0.974, the normalized growth (S. cerevisiae deletion strains, locus YLL001W, strain dnm1, stronger effect = lower value) was 0.657 (active) and the normalized growth (S. cerevisiae deletion strains, locus YLL026W, stronger effect = lower value) was 0.867 (active). For the same molecule, the normalized growth (S. cerevisiae deletion strains, locus YLL041C, strain sdh2, stronger effect = lower value) was 0.948, the normalized growth (S. cerevisiae deletion strains, locus YLR027C, strain aat2, stronger effect = lower value) was 0.795 (active) and the normalized growth (S. cerevisiae deletion strains, locus YLR039C, strain RIC1, stronger effect = lower value) was 0.878. The normalized growth (S. cerevisiae deletion strains, locus YLR058C, strain SHM2, stronger effect = lower value) was 0.854 (active), the normalized growth (S. cerevisiae deletion strains, locus YLR102C, strain apc9, stronger effect = lower value) was 0.912 (active) and the normalized growth (S. cerevisiae deletion strains, locus YLR113W, strain HOG1, stronger effect = lower value) was 0.893. For the same molecule, the normalized growth (S. cerevisiae deletion strains, locus YLR221C, strain rsa3, stronger effect = lower value) was 0.844 (active), the normalized growth (S. cerevisiae deletion strains, locus YLR258W, strain gsy2, stronger effect = lower value) was 0.745 (active) and the normalized growth (S. cerevisiae deletion strains, locus YLR262C, strain YPT6 (second series), stronger effect = lower value) was 0.795 (active). The normalized growth (S. cerevisiae deletion strains, locus YLR262C, strain YPT6, stronger effect = lower value) was 0.946, the normalized growth (S. cerevisiae deletion strains, locus YLR268W, strain sec22, stronger effect = lower value) was 0.77 (active) and the normalized growth (S. cerevisiae deletion strains, locus YLR320W, strain mms22, stronger effect = lower value) was 0.76 (active). The normalized growth (S. cerevisiae deletion strains, locus YLR330W, strain CHS5, stronger effect = lower value) was 0.847 (active), the normalized growth (S. cerevisiae deletion strains, locus YLR342W, strain FKS1 (second series), stronger effect = lower value) was 0.755 (active) and the normalized growth (S. cerevisiae deletion strains, locus YLR342W, strain FKS1, stronger effect = lower value) was 0.796 (active). For the same molecule, the normalized growth (S. cerevisiae deletion strains, locus YLR357W, strain rsc2, stronger effect = lower value) was 0.87, the normalized growth (S. cerevisiae deletion strains, locus YLR370C, strain arc18, stronger effect = lower value) was 0.768 (active) and the normalized growth (S. cerevisiae deletion strains, locus YLR371W, strain rom2, stronger effect = lower value) was 0.655 (active). For the same molecule, the normalized growth (S. cerevisiae deletion strains, locus YLR384C, strain iki3, stronger effect = lower value) was 0.954, the normalized growth (S. cerevisiae deletion strains, locus YLR418C, strain cdc73, stronger effect = lower value) was 0.451 (active) and the normalized growth (S. cerevisiae deletion strains, locus YML016C, strain PPZ1, stronger effect = lower value) was 0.939. The normalized growth (S. cerevisiae deletion strains, locus YML032C, strain rad52, stronger effect = lower value) was 0.685 (active), the normalized growth (S. cerevisiae deletion strains, locus YML120C, strain ndi1, stronger effect = lower value) was 0.753 (active) and the normalized growth (S. cerevisiae deletion strains, locus YML124C, strain tub3, stronger effect = lower value) was 0.899 (active). For the same molecule, the normalized growth (S. cerevisiae deletion strains, locus YMR058W, strain fet3, stronger effect = lower value) was 0.817 (active), the normalized growth (S. cerevisiae deletion strains, locus YMR078C, strain ctf18, stronger effect = lower value) was 0.852 (active) and the normalized growth (S. cerevisiae deletion strains, locus YMR125W, strain sto1, stronger effect = lower value) was 0.877 (active). The normalized growth (S. cerevisiae deletion strains, locus YMR129W, stronger effect = lower value) was 0.88 (active), the normalized growth (S. cerevisiae deletion strains, locus YMR205C, strain PFK2, stronger effect = lower value) was 0.611 (active) and the normalized growth (S. cerevisiae deletion strains, locus YMR223W, strain ubp8, stronger effect = lower value) was 0.762 (active). For the same molecule, the normalized growth (S. cerevisiae deletion strains, locus YMR231W, strain pep5, stronger effect = lower value) was 1, the normalized growth (S. cerevisiae deletion strains, locus YMR263W, strain SAP30, stronger effect = lower value) was 0.854 (active) and the normalized growth (S. cerevisiae deletion strains, locus YMR307W, strain GAS1, stronger effect = lower value) was 0.687. The normalized growth (S. cerevisiae deletion strains, locus YNL067W, strain RPL9B, stronger effect = lower value) was 0.863 (active), the normalized growth (S. cerevisiae deletion strains, locus YNL071W, strain lat1, stronger effect = lower value) was 0.363 (active) and the normalized growth (S. cerevisiae deletion strains, locus YNL128W, strain TEP1, stronger effect = lower value) was 0.911. For the same molecule, the normalized growth (S. cerevisiae deletion strains, locus YNL183C, strain NPR1, stronger effect = lower value) was 0.884, the normalized growth (S. cerevisiae deletion strains, locus YNL209W, strain ssb2, stronger effect = lower value) was 0.853 (active) and the normalized growth (S. cerevisiae deletion strains, locus YNL233W, strain BNI4, stronger effect = lower value) was 0.693 (active). The normalized growth (S. cerevisiae deletion strains, locus YNL248C, strain rpa49, stronger effect = lower value) was 0.953, the normalized growth (S. cerevisiae deletion strains, locus YNL250W, strain rad50, stronger effect = lower value) was 0.921 and the normalized growth (S. cerevisiae deletion strains, locus YNL271C, strain bni1, stronger effect = lower value) was 0.889 (active). For the same molecule, the normalized growth (S. cerevisiae deletion strains, locus YNL298W, strain CLA4, stronger effect = lower value) was 0.887 (active), the normalized growth (S. cerevisiae deletion strains, locus YNL307C, strain MCK1, stronger effect = lower value) was 0.521 (active) and the normalized growth (S. cerevisiae deletion strains, locus YNL322C, strain KRE1 (second series), stronger effect = lower value) was 0.814 (active). For the same molecule, the normalized growth (S. cerevisiae deletion strains, locus YNL322C, strain KRE1, stronger effect = lower value) was 0.954, the normalized growth (S. cerevisiae deletion strains, locus YNR049C, strain mso1, stronger effect = lower value) was 0.93 and the normalized growth (S. cerevisiae deletion strains, locus YNR052C, strain pop2, stronger effect = lower value) was 0.864 (active). The normalized growth (S. cerevisiae deletion strains, locus YOL012C, strain htz1) was 1.09, the normalized growth (S. cerevisiae deletion strains, locus YOL147C, strain pex11, stronger effect = lower value) was 0.703 (active) and the normalized growth (S. cerevisiae deletion strains, locus YOR001W, strain rrp6, stronger effect = lower value) was 0.826 (active). For the same molecule, the normalized growth (S. cerevisiae deletion strains, locus YOR061W, strain CKA2, stronger effect = lower value) was 0.935, the normalized growth (S. cerevisiae deletion strains, locus YOR069W, strain VPS5, stronger effect = lower value) was 0.932 and the normalized growth (S. cerevisiae deletion strains, locus YOR070C, strain gyp1, stronger effect = lower value) was 0.806 (active). For the same molecule, the normalized growth (S. cerevisiae deletion strains, locus YOR080W, strain dia2, stronger effect = lower value) was 0.889 (active), the normalized growth (S. cerevisiae deletion strains, locus YOR083W, strain WHI5, stronger effect = lower value) was 0.79 (active) and the normalized growth (S. cerevisiae deletion strains, locus YOR106W, strain vam3, stronger effect = lower value) was 0.737 (active). The normalized growth (S. cerevisiae deletion strains, locus YOR136W, strain idh2, stronger effect = lower value) was 0.876 (active), the normalized growth (S. cerevisiae deletion strains, locus YOR144C, strain elg1, stronger effect = lower value) was 0.823 (active) and the normalized growth (S. cerevisiae deletion strains, locus YOR184W, strain ser1, stronger effect = lower value) was 0.557 (active). The normalized growth (S. cerevisiae deletion strains, locus YOR231W, strain MKK1, stronger effect = lower value) was 0.909, the normalized growth (S. cerevisiae deletion strains, locus YOR265W, strain rbl2, stronger effect = lower value) was 0.85 (active) and the normalized growth (S. cerevisiae deletion strains, locus YOR270C, strain vph1, stronger effect = lower value) was 0.409 (active). For the same molecule, the normalized growth (S. cerevisiae deletion strains, locus YOR290C, strain snf2, stronger effect = lower value) was 0.589 (active), the normalized growth (S. cerevisiae deletion strains, locus YOR316C, strain cot1, stronger effect = lower value) was 0.881 (active) and the normalized growth (S. cerevisiae deletion strains, locus YPL051W, strain arl3, stronger effect = lower value) was 0.725 (active). The normalized growth (S. cerevisiae deletion strains, locus YPL078C, strain atp4, stronger effect = lower value) was 0.513 (active), the normalized growth (S. cerevisiae deletion strains, locus YPL106C, strain sse1, stronger effect = lower value) was 0.769 (active) and the normalized growth (S. cerevisiae deletion strains, locus YPL240C, strain hsp82, stronger effect = lower value) was 0.833 (active). The normalized growth (S. cerevisiae deletion strains, locus YPL241C, strain CIN2, stronger effect = lower value) was 0.966, the normalized growth (S. cerevisiae deletion strains, locus YPL256C, strain CLN2, stronger effect = lower value) was 0.982 and the normalized growth (S. cerevisiae deletion strains, locus YPR119W, strain clb2, stronger effect = lower value) was 0.888 (active). The normalized growth (S. cerevisiae deletion strains, locus YPR141C, strain kar3, stronger effect = lower value) was 0.956, the normalized growth (S. cerevisiae deletion strains, locus YPR163C, strain tif3, stronger effect = lower value) was 0.72 (active) and the normalized growth (S. cerevisiae deletion strains, locus YPR167C, strain met16, stronger effect = lower value) was 0.851 (active). For the same molecule, the normalized growth (S. cerevisiae deletion strains, strain wtn01, stronger effect = lower value) was 0.757 (active) and the normalized growth (S. cerevisiae strains, strain wild type, stronger effect = lower value) was 0.896 (active).
